# PubChem BioAssay (NCATS)
# Results filed as inconclusive are left out. A call without a number means that no potency is given here. Activity calls are given as the source filed them. Calls follow the shape of the dose curve; as a rule, active = well fitted cell-killing curve with a large enough effect; inconclusive = small, poorly fitted or top-dose-only effect, or effect the other way; inactive = no such curve, though single readings can be large or run the other way.
# Experiment: Quantitative High-Throughput drug screen in 47 multiple myeloma cell lines against the NCATS MIPE library collection: KMS11_JCRBsus cell viability assay (AID 1919873); also: nearly all actives have a fitted effect of over 50% in size
# Conditions: KMS11 myeloma viability, CellTiter-Glo ATP luminescence, 48 h; series mostly up to 45.8 µM
# Procedure, shortened: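 ATP-based luminescence (CellTiter-Glo, 5 min RT incubation) quantified surviving cells following two days' treatment with MIPE 4.0 agents at 37 °C, 5% CO2.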
# Potency is read from the fitted curve at half-maximal effect.
row,SMILES,Potency
1,OCCn1cc(-c2cnc3nnn(Cc4ccc5ncccc5c4)c3n2)cn1,inactive
2,N=c1nc(N2CCCCC2)cc(N)n1O,inactive
3,O=C(Nc1nc2ccccc2n1CCN1CCOCC1)c1cccc([N+](=O)[O-])c1,inactive
4,Nc1nc2c(ncn2COCCO)c(=O)[nH]1,inactive
5,CC(C)OC(=O)C1=CN(C(=O)c2ccc(F)c(F)c2)CC(C)(C)c2c1[nH]c1ccccc21,inactive
6,Cc1n[nH]c(C)c1Cc1sc2c(c1C(=O)N1C[C@H](O)CO1)c(=O)n(C)c(=O)n2CC(C)C,52.6 nM (active)
7,COc1ccc2nc(S(=O)Cc3ncc(C)c(OC)c3C)[nH]c2c1 (stereo not given),inactive
8,CS(=O)(=O)c1cccc(CNc2nc(Nc3ccc4c(c3)CCC(=O)N4)ncc2C(F)(F)F)c1,8330 nM (active)
9,NC(=O)C1CCCc2c1[nH]c1ccc(Cl)cc21 (stereo not given),inactive
10,COc1cccc2cc(-c3nc(C4CCC(C(=O)O)CC4)n4ncnc(N)c34)[nH]c12 (stereo not given),132 nM (active)
11,CCC(C)n1ncn(-c2ccc(N3CCN(c4ccc(OC[C@H]5CO[C@](Cn6cncn6)(c6ccc(Cl)cc6Cl)O5)cc4)CC3)cc2)c1=O (stereo not given in full),1320 nM (active)
12,Nc1nccc(-c2ccc3noc(-c4ccc(Cl)cc4)c3c2)n1,inactive
13,CO[C@@H]1[C@H](N(C)C(=O)c2ccccc2)C[C@H]2O[C@]1(C)n1c3ccccc3c3c4c(c5c6ccccc6n2c5c31)C(=O)NC4,1870 nM (active)
14,OC(CN1CCC(Cc2ccc(F)cc2)CC1)c1ccc(Cl)cc1 (stereo not given),inactive
15,COc1cc(F)c(F)c(Nc2ccc(I)cc2F)c1NS(=O)(=O)C1(C[C@H](O)CO)CC1,16600 nM (active)
